Results on 47 molecules are retold here after the antibiotic and cytotoxicity screens of Wong et al. (2023).

Out of some 39,000 compounds screened, about 3,300 (8.5%) were called active. The sample as a whole holds a higher share of actives than the screen did.

The assay concerns HepG2. The experiment in a line: cytotoxicity call (relative viability < 0.9). Particulars: 10 µM.
As to `C[C@@H]1CN([C@H](C)CO)C(=O)c2cc(NS(=O)(=O)c3ccc(F)cc3)ccc2O[C@@H]1CN(C)S(=O)(=O)c1ccccc1`, the cytotoxicity call was “inactive”. The value for `CCN1C(C)(C)CC(Oc2ccc(C(=O)Nc3ccc(NC(=O)Nc4cc(C(C)(C)C)on4)cc3)nc2)CC1(C)C` was “active”; that for `COc1ccc(NC(=O)N(C)C[C@H]2OCCCC[C@H](C)Oc3ccc(NC(=O)Nc4ccc(F)cc4)cc3C(=O)N([C@@H](C)CO)C[C@H]2C)cc1` was “inactive”. Then `C[C@H]1CCCCO[C@H](CN(C)C(=O)Nc2ccc(C(F)(F)F)cc2)[C@@H](C)CN([C@@H](C)CO)C(=O)c2cc(NS(=O)(=O)c3cccs3)ccc2O1`, with “inactive”; and `CCOC(=O)N(C)C[C@@H]1OCc2cn(nn2)CCCC(=O)N([C@@H](C)CO)C[C@@H]1C`, with “inactive”.

As for `CC(C)=CCC[C@@H](C)CCO`, the cytotoxicity call is “inactive”. The value for `C[C@@H]1CN([C@H](C)CO)C(=O)c2cccc(NS(C)(=O)=O)c2O[C@@H]1CN(C)C(=O)Nc1ccccc1` was “inactive”; that for `C[C@@H]1CN([C@H](C)CO)C(=O)c2cc(NC(=O)Nc3ccc(F)cc3)ccc2O[C@@H](C)CCCCO[C@H]1CN(C)C(=O)Nc1ccc(F)cc1` was “active”.

Regarding `C[C@@H]1CN([C@H](C)CO)C(=O)c2cccc(N(C)C)c2O[C@@H]1CN(C)S(C)(=O)=O`, the cytotoxicity call is “inactive”. Then `C[C@@H]1CN([C@@H](C)CO)C(=O)c2cc(NC(=O)Nc3ccc(C(F)(F)F)cc3)ccc2O[C@@H]1CN(C)Cc1ccc(Cl)c(Cl)c1`, with “active”; and `C[C@@H]1CN([C@H](C)CO)C(=O)c2cccc(NC(=O)Nc3ccc4c(c3)OCO4)c2O[C@@H]1CN(C)Cc1ccc(Oc2ccccc2)cc1`, with “inactive”. With `C[C@H](CO)N1C[C@H](C)[C@@H](CN(C)CC2CCCCC2)Oc2ccc(NC(=O)CCN3CCOCC3)cc2CC1=O`, the cytotoxicity call is “inactive”. Then `C[C@H](CO)N1C[C@H](C)[C@@H](CN(C)C(=O)c2ccncc2)Oc2cc(C#Cc3ccncc3)ccc2S1(=O)=O`, with “active”; and `NCC[C@H]1CC[C@@H](NC(=O)Cc2ccncc2)[C@@H](CO)O1`, with “inactive”.

As for `C[C@@H]1CN([C@H](C)CO)C(=O)c2cc(NC(=O)NC3CCCCC3)ccc2O[C@@H](C)CCCCO[C@@H]1CN(C)S(=O)(=O)c1ccc(F)cc1`, the cytotoxicity call was “inactive”. Then `C[C@@H]1CN([C@H](C)CO)C(=O)c2cccc(NC(=O)Nc3ccc4c(c3)OCO4)c2O[C@H]1CN(C)C(=O)Nc1ccc(C(F)(F)F)cc1`, with “inactive”; and `CCc1cc(C(N)=O)c(N)s1`, with “inactive”. Regarding `CN(C)CC(=O)N1[C@@H]2c3ccc(C4=CCCC4)c(=O)n3C[C@H]1[C@H](CO)[C@H]2C(=O)NCC1CC1`, the cytotoxicity call is “inactive”. Then `C[C@@H]1CCCCO[C@H](CN(C)C(=O)Nc2cccc3ccccc23)[C@H](C)CN([C@H](C)CO)C(=O)c2cc(NS(=O)(=O)c3cccs3)ccc2O1`, with “active”.

Take `C[C@@H]1CN([C@@H](C)CO)C(=O)c2cc(NS(=O)(=O)c3ccc(Cl)cc3)ccc2O[C@@H](C)CCCCO[C@@H]1CN(C)S(=O)(=O)c1ccc(Cl)cc1`: the cytotoxicity call was “active”. For `C[C@H](CO)N1C[C@H](C)[C@@H](CN(C)S(=O)(=O)c2ccc(Cl)cc2)OCc2ccccc2-c2c(n(C)c3ccccc23)C1=O`, the cytotoxicity call is “inactive”. Then `C[C@@H]1CN([C@@H](C)CO)C(=O)c2cc(NS(=O)(=O)c3ccc(Cl)cc3)ccc2O[C@H]1CN(C)Cc1ccc(Oc2ccccc2)cc1`, with “inactive”. Then `C[C@@H]1CN([C@H](C)CO)C(=O)Cc2cc(NC(=O)Cc3ccccc3)ccc2O[C@@H]1CN(C)S(=O)(=O)c1ccc(F)cc1`, with “inactive”; and `C[C@@H]1CN([C@H](C)CO)C(=O)c2cc(NC(=O)Cn3cnnn3)ccc2O[C@H]1CN(C)Cc1ccc(C(=O)O)cc1`, with “inactive”; and `C[C@@H]1CCCCO[C@@H](CN(C)Cc2ccc(C(F)(F)F)cc2)[C@H](C)CN([C@H](C)CO)C(=O)c2cc(NC(=O)Nc3ccc(F)cc3)ccc2O1`, with “inactive”. Regarding `CN(C)CCCNC(=O)C[C@@H]1CC[C@@H]2[C@H](COc3ccc(NC(=O)c4ccccc4F)cc3C(=O)N2C)O1`, the cytotoxicity call is “inactive”.

`COc1ccc(S(=O)(=O)N[C@H]2CC[C@H](CC(=O)N3CCC(Cc4ccccc4)CC3)O[C@@H]2CO)cc1`: the cytotoxicity call is “inactive”. Then `C[C@H](CO)N1C[C@H](C)[C@@H](CN(C)S(=O)(=O)c2ccc(F)cc2)Oc2ncc(Br)cc2C1=O`, with “inactive”. The value for `C[C@H](CO)N1C[C@H](C)[C@H](CN(C)S(=O)(=O)c2ccc(Cl)cc2)Oc2ccc(NC(=O)Nc3cccc4ccccc34)cc2CC1=O` was “active”; that for `Cc1ccc(S(=O)(=O)N(C)C[C@@H]2OCCCC[C@H](C)Oc3ccc(NC(=O)c4ccccc4)cc3C(=O)N([C@H](C)CO)C[C@@H]2C)cc1` was “inactive”.

Take `Cc1ccc(S(=O)(=O)n2cc([C@H]3CC(=O)N(C(=O)OCc4ccccc4)[C@H]3C(=O)Nc3cccc4cccnc34)c3ccccc32)cc1`: the cytotoxicity call is “inactive”. Then `C[C@@H]1CN([C@H](C)CO)C(=O)c2cccc(NC(=O)Nc3ccc(F)cc3)c2O[C@@H]1CN(C)Cc1ccc(Oc2ccccc2)cc1`, with “active”; and `O=S(=O)(O)O/N=C(\Cc1ccc(O)cc1)S[C@H]1O[C@H](CO)[C@@H](O)[C@H](O)[C@H]1O`, with “inactive”; and `COc1ccc2c(=O)cc(-c3ccccc3)oc2c1OC`, with “inactive”. For the molecule `COc1ccc(CN(C)C[C@H]2OCCCC[C@H](C)Oc3ccc(NC(=O)Nc4ccc5c(c4)OCO5)cc3C(=O)N([C@H](C)CO)C[C@H]2C)cc1`, the cytotoxicity call is “inactive”.

Take `CC(C)NC(=O)N(C)C[C@H]1Oc2c(NC(=O)NC3CCCCC3)cccc2C(=O)N([C@H](C)CO)C[C@@H]1C`: the cytotoxicity call is “inactive”.

Turning to `O=C(NCC(O)CO)c1c(I)c(C(=O)NCC(O)CO)c(I)c(N(CCO)C(=O)CO)c1I` (configuration not stated), the cytotoxicity call was “active”. The value for `COc1ccc(S(=O)(=O)Nc2ccc3c(c2)C(=O)N([C@H](C)CO)C[C@H](C)[C@@H](CN(C)C(=O)Nc2c(C)noc2C)OCCCC[C@@H](C)O3)cc1` was “inactive”. Then `NCCC[C@@H](N)CC(=O)NC[C@H]1NC(=O)[C@@H](CO)NC(=O)[C@@H](N)CNC(=O)[C@H]([C@H]2CCN=C(N)N2)NC(=O)C(C=NC(N)=O)NC1=O` (some centres not stated), with “inactive”. Then `C[C@H]1CN([C@@H](C)CO)C(=O)c2cc(NC(=O)Nc3ccc(F)cc3)ccc2O[C@@H]1CN(C)Cc1ccc(-c2ccccc2)cc1`, with “inactive”; and `COc1ccccc1CNC(=O)C[C@H]1C[C@H]2c3cc(NC(=O)C4CCOCC4)ccc3O[C@H]2[C@H](CO)O1`, with “inactive”.

For `C[C@@H]1CN([C@H](C)CO)C(=O)Cc2cc(NC(=O)C3CCCCC3)ccc2O[C@@H]1CN(C)C(=O)Nc1ccc(C(F)(F)F)cc1`, the cytotoxicity call is “inactive”. As to `COCCOC(=O)N1C(=O)[C@@]2(c3cc(C#CC4=CCCCC4)ccc31)[C@H](c1ccc(OCCO)cc1)N1[C@H](c3ccccc3)[C@H](c3ccccc3)OC(=O)[C@H]1[C@@H]2C(=O)N1CCCCCCC1`, the cytotoxicity call is “inactive”. As to `COc1ccc(CN(C)C[C@H]2OCCCC[C@H](C)Oc3ccc(NC(=O)NC4CCCCC4)cc3C(=O)N([C@H](C)CO)C[C@H]2C)cc1`, the cytotoxicity call is “inactive”. The value for `COc1ccc(CN(C)C[C@@H]2OCCCC[C@H](C)Oc3ccc(NC(=O)NC4CCCCC4)cc3C(=O)N([C@@H](C)CO)C[C@@H]2C)cc1` was “active”; that for `C[C@@H]1CCCCO[C@@H](CN(C)C(=O)Nc2cccc3ccccc23)[C@@H](C)CN([C@@H](C)CO)C(=O)c2cc(NC(=O)c3ccccc3)ccc2O1` was “inactive”; that for `O=C(O)[C@@H](O)Cc1ccc(O)c(O)c1` was “inactive”.
